NPSR antag: qHTS Assay for Antagonists of the Neuropeptide S Receptor: cAMP Signal Transduction. AID 1461, 2008. actives 1% (n = 220,000). Q6W5P4. Potency, µM (top dose mostly 38.3 µM), without a hit: at the top dose activity change, negative = inhibition, hits mostly inhibitors. CHO-NPSR cells, cAMP TR-FRET, antagonist mode; also: nearly all actives have a fitted effect of over 50% in size
Target sequence (Q6W5P4 whole entry, looked up): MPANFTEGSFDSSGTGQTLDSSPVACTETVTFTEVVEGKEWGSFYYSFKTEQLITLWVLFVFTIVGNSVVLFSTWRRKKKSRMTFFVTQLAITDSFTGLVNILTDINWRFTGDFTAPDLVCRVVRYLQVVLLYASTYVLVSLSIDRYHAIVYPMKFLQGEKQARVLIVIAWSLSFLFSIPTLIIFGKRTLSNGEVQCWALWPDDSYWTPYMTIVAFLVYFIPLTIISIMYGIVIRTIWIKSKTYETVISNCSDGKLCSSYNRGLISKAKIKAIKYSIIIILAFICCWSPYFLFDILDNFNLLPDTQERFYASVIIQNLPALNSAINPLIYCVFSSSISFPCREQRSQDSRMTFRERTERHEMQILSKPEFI
B2AR arrestin: qHTS assay of beta-arrestin-biased ligands of beta2-adrenergic receptor | actives 0.02% (n = 330,000) | Potency, µM (titrated, usually from 46.1 µM), without a hit: top-dose activation, most hits filed as activators | beta-arrestin recruitment to beta2AR, cell-based reporter | Beta-2 adrenergic receptor (Homo sapiens), P07550;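 also: 0% = DMSO controls and full agonism = EC100 isoproterenol or metaproterenol; nearly all actives have a fitted effect of over 65% in size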
RORg inh: qHTS for inhibitors of ROR gamma transcriptional activity | Nuclear receptor ROR-gamma (Mus musculus), P51450 | Drosophila S2 Gal4-RORgamma UAS-luciferase reporter, 20 h | Potency, µM (titrated, usually from 53.6 µM), for inactives: at the top dose activity change, negative = inhibition, hits mostly inhibitors | actives 5.4% (n = 310,000); also: nearly all actives have a fitted effect of over 60% in size
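Read-out: Photinus luciferase luminescence; inhibitors lower reporter signal. Insect Schneider cells with Gal4-ROR gamma fusion under metallothionein promoter, UAS reporter; 700 uM final copper sulfate induction, 20 hr, ambient temperature.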
VP16 counter: VP16 counterscreen qHTS for inhibitors of ROR gamma transcriptional activity; Drosophila S2 Gal4-VP16 UAS-luciferase, luminescence, 20 h; AID 2546, 2010; actives 3.5% (n = 310,000); Potency, µM (doses to about 53.6 µM), without a hit: at the top dose activity, negative = inhibition, actives largely listed as inhibitors;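 also: Gal4-VP16 expression switched on by copper sulfate through the metallothionein promoter; nearly all actives have a fitted effect of over 50% in size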
* marks the source's active call; other numbers are inactive results; ? = inconclusive; · = not tested or not shown; [ ] = another dose, or the depositor's remark. Most compounds without a hit are left out; they make up all but 5.7% or so of the library. Calls follow the shape of the dose curve; as a rule, active = well fitted curve in the direction sought with a large enough effect; inconclusive = small, poorly fitted or top-dose-only effect, or another doubt; inactive = no such curve, though single readings can be large; an effect the other way counts as inactive or inconclusive. Unless noted, % is scaled to controls: 0 for no effect and ±100 for the full control effect; potency is read from the fitted curve at half-maximal effect.

SMILES | NPSR antag | B2AR arrestin | RORg inh | VP16 counter
O=c1cnc2cnc(N3CCNCC3)nc2n1Cc1cccs1 | · | · | -7.0% | -7.0%
O=C(c1ccncc1)N1CCC2(CCCN(Cc3nccs3)C2)CC1 | · | · | 0.5% | -17.1%
FC(F)(F)c1nnc2c(Sc3ccccn3)nc3ccccc3n12 | -25.1%[46.1 µM] | -0.7% | 10µM* | 20µM*
N#CC1(O)CCCCC1 | · | · | 22.8% | -6.3%
COc1ccc2nc(N3C(=O)CNC3=S)sc2c1 | -46.2% | 5.2% | 0.501µM* | 5.62µM*
COc1ccccc1C(=O)Nc1nnc(-c2ccc3c(c2)CCCC3)o1 | -12.1%[46.1 µM] | 0.4% | 0.4% | 3.98µM*
O=C(CN1CCCc2ccccc21)N/N=C/c1c(O)ccc2ccccc12 | -14.0% | 8.5% | 1.26µM* | 0.794µM*
C/C(Cc1ccccc1)=N\NC(=O)CNC(=O)c1ccc(Cl)cc1Cl | -18.6% | 0.5% | -3.4% | -2.0%
COc1ccc(-c2cc(C(=O)Nc3cccc(O)c3)no2)cc1 | · | -0.2% | 1.41µM* | 3.16µM*
Cc1noc(C)c1-c1ccc2ncnc(NCc3cccc(C(F)(F)F)c3)c2c1 | · | · | -15.9% | 12.6µM*
CNc1ncnc2ccc(-c3c(C)noc3C)cc12 | · | -0.2% | · | ·
O=C(NC1CCCCC1)c1cccnc1Sc1ccccc1 | · | -0.1% | -5.2% | 14.0%
CC(=O)Nc1nnc(C2=COCCO2)o1 | 3.4% | 0.1% | 2.0% | 0.4%
S=c1[nH]nc(-c2ccccn2)n1/N=C/c1ccco1 | -2.5% | 0.2% | -24.2% | -0.5%
Cc1nn(CCC(=O)NNC(=S)Nc2cccc(Cl)c2)c(C)c1[N+](=O)[O-] | -13.0% | 0.1% | -2.7% | 3.8%
Cc1cccc(/N=C/c2nc(-c3ccccc3Br)oc2O)n1 | -17.0% | 0.1% | -44.2% | -1.0%
C=CCNC(=O)N1CCC(c2nc3ccccc3s2)CC1 | · | 0.3% | 4.9% | -13.3%
C[C@]12c3[nH]c4cc(-c5ccco5)ccc4c3CCN1C(=O)[C@@H](CC(=O)NCc1ccco1)C[C@@H]2C(=O)N1CCCCC1 | · | -0.3% | · | ·
CC(=O)c1ccc(C2C=CC(Oc3ccc(F)cc3C)C(CO)O2)cc1 (centres undefined) | · | · | 19.6%[10 µM] | -13.2%[10 µM]
COCc1cc(=O)n2[nH]c(-c3ccccc3)cc2n1 | -8.1%[46.1 µM] | 0.4% | 23.3% | 2.1%
COC(=O)C1=C(C)N(Cc2ccccc2)[C@]23O[C@](C(=O)OC)(C(=O)N2C1c1ccccc1)C(C(=O)OC)C3C(=O)OC (some centres undefined) | · | · | 0.4%[10 µM] | 0.0%[10 µM]
COc1cc(Cl)nn(-c2ccccc2)c1=O | 15.9% | -0.3% | 9.7% | 1.8%
Cc1c(Cl)cccc1NC(=S)NCC(C)C | -7.8% | 0.3% | 6.31µM* | ?
COCCNc1nc(CSc2ccccc2)nc2sc(C)c(C)c12 | -20.8%[46.1 µM] | -0.2% | 11.2µM* | ?
CCN(CC)C(=O)c1cc(Cl)ccc1NC(=O)c1ccco1 | 11.9% | -0.3% | 1.1% | 1.9%
SMILES | NPSR antag | B2AR arrestin | RORg inh | VP16 counter
CCOc1c(Cl)cc(CNCC(O)c2ccccc2)cc1OC (centres undefined) | -0.2% | 0.1% | 7.08µM* | ?
Cc1cc(C2(c3ccc(O)c(C)c3)C(=O)Nc3ccccc32)ccc1O | ? | -0.2% | -20.9% | 15.8µM*
CCn1c(C)nnc1SCC(=O)Nc1ccccc1OC | · | 3.4% | -6.6% | -4.5%
CCOc1cccc(/C=N/Nc2nc(N3CCCC3)nc(N3CCCC3)n2)c1O | -4.8% | -0.6% | ? | -4.5%
Cc1ccn2c(NC3CCCC3)c(-c3cccs3)nc2c1 | ? | -0.1% | 10µM* | -29.4%
COCCNc1nc(-c2ccoc2)nc2ccccc12 | · | · | 9.6% | 5.0%
COc1ccc(-c2csc(NC(=S)NC(=O)/C=C/c3ccc(C(C)C)cc3)n2)cc1OC | · | -0.1% | 3.98µM* | 7.94µM*
O=C(O)CCC(=O)Nc1ccc(N2CCCCCC2)cc1 | -29.4%[46.1 µM] | -0.3% | 2.51µM* | -25.0%
O=C(Cn1cnc2ccccc21)Nc1ccc(SC(F)F)cc1 | -0.1% | 0.5% | 3.98µM* | 7.94µM*
CC1CC(C)(C)NC(=S)N1CCCC(=O)N1CCN(c2ccccc2F)CC1 (centres undefined) | 11.3% | -1.0% | 14.1µM* | ?
CCOc1ccc2nc(NC(=S)NCc3ccccc3)sc2c1 | 2.9%[46.1 µM] | 0.1% | 2.24µM* | 2.82µM*
COCc1cc(=O)[nH]c(Nc2nc(C)c3ccccc3n2)n1 | -5.0%[46.1 µM] | -0.3% | -13.7% | ?
C[C@@H](NC(=O)c1[nH]cnc1C(=O)Nc1nccs1)c1ccccc1 | · | -1.3% | · | ·
COc1ccc(/C=C/c2nc3ccccc3c(=O)o2)cc1 | · | -0.1% | 4.47µM* | 7.94µM*
S=c1[nH]nc(-c2ccco2)n1/N=C/C(Cl)=C/c1ccccc1 | ? | ? | 3.98µM* | 11.2µM*
Cc1cc(NC(=O)c2cc(-c3cccc(OCC(C)C)c3)nc3ccccc23)no1 | · | 0.0% | -42.4% | -12.3%
O=C1OCCC1Sc1nnc(-c2ccc3c(c2)OCO3)o1 (centres undefined) | 3.3% | -0.1% | 10µM* | ?
COc1ccc(C(=O)Oc2cc(/C=N/NC(N)=S)ccc2OC)cc1 | -9.7%[46.1 µM] | -0.1% | 11.2µM* | 22.4µM*
CCOC(=O)c1c(-c2cccc([N+](=O)[O-])c2)csc1NC(=O)C1CCCCC1 | 10µM* | -0.6% | ? | 10µM*
CN(C(=O)C1CCC(=O)N(CCCN2CCCC2=O)C1)C(C1CC1)C1CC1 (centres undefined) | · | 0.4% | -6.8% | 6.2%
Cc1cc(C)c2c(c1)/C(=c1/sc3n(c1=O)CN(c1ccccc1)CN=3)C(=O)N2 | ? | -0.4% | -20.7% | 5.2%
Cc1oc(-c2ccccc2Cl)nc1CSCC(=O)NC1CC1 | -4.6%[46.1 µM] | 0.1% | -3.8% | -3.3%
COc1ccc(-c2cn3cc(C)ccc3n2)cc1F | 3.1% | -0.3% | 2µM* | 3.98µM*
COc1ccc(/C=C2/C(=O)N(c3nc4ccccc4s3)N=C2CSc2ccc(Cl)cc2)cc1 | -43.2% | 0.2% | 14.1µM* | 12.6µM*
CCN(CC)c1c([N+](=O)[O-])c(=O)n(C)c2ccccc12 | -2.4% | 0.2% | 1.0% | -2.8%
SMILES | NPSR antag | B2AR arrestin | RORg inh | VP16 counter
CN=C1N[C@H](c2ccccc2)N(c2ccccc2)S1 | · | · | 10µM* | 28.2µM*
O=C(NNc1nc(-c2ccc(Cl)cc2)cs1)c1ccco1 | 4.5% | 5.6% | 3.98µM* | 5.01µM*
Cn1ccnc1C(O)c1cc(C(C)(C)C)c(O)c(C(C)(C)C)c1 (centres undefined) | -4.0%[46.1 µM] | 0.3% | 10µM* | ?
COCCN(C(=O)C1CC(=O)N(Cc2ccccc2)C1)c1nc(-c2ccc([N+](=O)[O-])cc2)cs1 (centres undefined) | · | 0.0% | · | ·
Cc1ccc(Cl)cc1NC(=O)C(Cc1ccccc1)N1C(=O)C2C3CCC(C3)C2C1=O (centres undefined) | -25.2% | -1.4% | -20.0% | 79.4µM*
O=C1NC(=O)/C(=C/c2cc3c(cc2Br)OCO3)S1 | · | 0.4% | 6.0% | 8.9%
CCn1nnc(NC(=O)CSc2ccc(Cl)cc2)n1 | -11.3%[46.1 µM] | -0.9% | 1.1% | 10.5%
Nc1nc(-c2cccs2)c(-c2cccs2)s1 | · | -0.2% | -8.3% | 5.8%

High-throughput results as filed in PubChem BioAssay.
